Where “and” joins values, the source holds several entries; their conditions need not be identical. Equal entries are not always repeated. Calls of active or inactive are those of the source.
How the values were obtained:
[1] = small molecules captured by biotinylated probe aFSTL3 – biochemical, small-molecule microarray, fluorescence 635/667, stem cell growth factor project, primary screen (AID 1064); conditions: higher = more signal;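 note: measures binding of the biotinylated anti-FSTL3 antibody to printed compounds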
[2] = binders from COS7 lysate, DM2A8 probe, primary screen, torsin A project, cell lysate, small-molecule microarray, fluorescence 635/667 (AID 1065); conditions: higher = more signal, COS7 lysate expressing mutant human TOR1A
[3] = small molecules captured by biotinylated probe aFGF2 – biochemical, small-molecule microarray, fluorescence 635/667, stem cell growth factor project, primary screen (AID 1067); conditions: higher = more signal;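 note: measures binding of biotinylated aFGF2 protein to printed compounds on slides; z-score merges feature fluorescence and signal-to-noise across triplicate slides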
[4] = small molecules captured by biotinylated probe aFGF10 – biochemical, small-molecule microarray, fluorescence 635/667, stem cell growth factor project, primary screen (AID 1071); conditions: higher = more signal;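 note: score merges 667 nm spot intensity and signal to noise from triplicate slides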
[5] = biological target: Neurogenic locus notch homolog protein 2 (Homo sapiens) (UniProt Q04721); test: small molecules binding Notch2 protein – biochemical, small-molecule microarray, 635 nm fluorescence, stem cell growth factors, primary screen (AID 1073); conditions: higher = more signal
[6] = biological target: Pro-neuregulin-1, membrane-bound isoform (Homo sapiens) (UniProt Q02297); test: small molecules binding neuregulin-1 protein – biochemical, small-molecule microarray, fluorescence 635/667, psychiatric disease protein project, primary screen (AID 1075); conditions: NRG1 binding, 635 nm fluorescence, higher = more signal;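 note: score combines 667 nm spot fluorescence with signal to noise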
[7] = system: Neuregulin-1 EGF-like domain; test: small molecules binding NRG1 EGF domain – biochemical, small-molecule microarray, 635 nm fluorescence, primary screen (AID 1081); conditions: higher = more signal;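 note: binding of the protein to compounds printed on small-molecule microarray slides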
[8] = FRG1 expression reporter modulators in myotubes – cell-based, C2C12 myotubes, firefly/Renilla luciferase, luminescence, FRG1 inhibition for FSHD, primary screen (AID 1084); conditions: FRG1 promoter luciferase, higher = more signal, called active from +8 up or from −8 down
[9] = small molecules captured by biotinylated probe aFST – biochemical, small-molecule microarray, fluorescence 635/667, stem cell growth factor project, primary screen (AID 1086); conditions: higher = more signal;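 note: score merges 667 nm fluorescence with signal-to-noise of each printed compound spot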
[10] = binders of probe aHhip on microarray, primary screen, stem cell growth factor project, biochemical, small-molecule microarray, fluorescence 635/667 (AID 1087); conditions: higher = more signal;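 note: score merges spot fluorescence at 667nm with spot signal to noise ratio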

Pro-neuregulin-1, membrane-bound isoform (Homo sapiens), sequence (Q02297 whole entry, looked up, the tested form may be a part, canonical isoform): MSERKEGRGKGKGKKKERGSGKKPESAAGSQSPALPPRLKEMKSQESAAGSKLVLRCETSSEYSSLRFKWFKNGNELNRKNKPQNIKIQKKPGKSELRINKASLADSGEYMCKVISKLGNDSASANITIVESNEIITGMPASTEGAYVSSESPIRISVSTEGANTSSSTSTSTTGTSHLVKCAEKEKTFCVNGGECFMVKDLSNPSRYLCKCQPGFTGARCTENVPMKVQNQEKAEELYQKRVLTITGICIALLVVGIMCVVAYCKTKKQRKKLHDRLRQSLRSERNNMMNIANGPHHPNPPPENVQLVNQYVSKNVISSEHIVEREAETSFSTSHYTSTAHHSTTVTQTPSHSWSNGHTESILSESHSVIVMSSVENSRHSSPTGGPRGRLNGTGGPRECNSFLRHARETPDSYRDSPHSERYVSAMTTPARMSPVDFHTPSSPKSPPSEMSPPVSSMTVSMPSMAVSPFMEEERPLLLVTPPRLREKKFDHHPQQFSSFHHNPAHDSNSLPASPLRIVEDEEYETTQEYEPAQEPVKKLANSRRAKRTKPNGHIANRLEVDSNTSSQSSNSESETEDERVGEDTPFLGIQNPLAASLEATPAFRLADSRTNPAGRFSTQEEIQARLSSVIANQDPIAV
Neurogenic locus notch homolog protein 2 (Homo sapiens), sequence (Q04721 whole entry, looked up, canonical isoform): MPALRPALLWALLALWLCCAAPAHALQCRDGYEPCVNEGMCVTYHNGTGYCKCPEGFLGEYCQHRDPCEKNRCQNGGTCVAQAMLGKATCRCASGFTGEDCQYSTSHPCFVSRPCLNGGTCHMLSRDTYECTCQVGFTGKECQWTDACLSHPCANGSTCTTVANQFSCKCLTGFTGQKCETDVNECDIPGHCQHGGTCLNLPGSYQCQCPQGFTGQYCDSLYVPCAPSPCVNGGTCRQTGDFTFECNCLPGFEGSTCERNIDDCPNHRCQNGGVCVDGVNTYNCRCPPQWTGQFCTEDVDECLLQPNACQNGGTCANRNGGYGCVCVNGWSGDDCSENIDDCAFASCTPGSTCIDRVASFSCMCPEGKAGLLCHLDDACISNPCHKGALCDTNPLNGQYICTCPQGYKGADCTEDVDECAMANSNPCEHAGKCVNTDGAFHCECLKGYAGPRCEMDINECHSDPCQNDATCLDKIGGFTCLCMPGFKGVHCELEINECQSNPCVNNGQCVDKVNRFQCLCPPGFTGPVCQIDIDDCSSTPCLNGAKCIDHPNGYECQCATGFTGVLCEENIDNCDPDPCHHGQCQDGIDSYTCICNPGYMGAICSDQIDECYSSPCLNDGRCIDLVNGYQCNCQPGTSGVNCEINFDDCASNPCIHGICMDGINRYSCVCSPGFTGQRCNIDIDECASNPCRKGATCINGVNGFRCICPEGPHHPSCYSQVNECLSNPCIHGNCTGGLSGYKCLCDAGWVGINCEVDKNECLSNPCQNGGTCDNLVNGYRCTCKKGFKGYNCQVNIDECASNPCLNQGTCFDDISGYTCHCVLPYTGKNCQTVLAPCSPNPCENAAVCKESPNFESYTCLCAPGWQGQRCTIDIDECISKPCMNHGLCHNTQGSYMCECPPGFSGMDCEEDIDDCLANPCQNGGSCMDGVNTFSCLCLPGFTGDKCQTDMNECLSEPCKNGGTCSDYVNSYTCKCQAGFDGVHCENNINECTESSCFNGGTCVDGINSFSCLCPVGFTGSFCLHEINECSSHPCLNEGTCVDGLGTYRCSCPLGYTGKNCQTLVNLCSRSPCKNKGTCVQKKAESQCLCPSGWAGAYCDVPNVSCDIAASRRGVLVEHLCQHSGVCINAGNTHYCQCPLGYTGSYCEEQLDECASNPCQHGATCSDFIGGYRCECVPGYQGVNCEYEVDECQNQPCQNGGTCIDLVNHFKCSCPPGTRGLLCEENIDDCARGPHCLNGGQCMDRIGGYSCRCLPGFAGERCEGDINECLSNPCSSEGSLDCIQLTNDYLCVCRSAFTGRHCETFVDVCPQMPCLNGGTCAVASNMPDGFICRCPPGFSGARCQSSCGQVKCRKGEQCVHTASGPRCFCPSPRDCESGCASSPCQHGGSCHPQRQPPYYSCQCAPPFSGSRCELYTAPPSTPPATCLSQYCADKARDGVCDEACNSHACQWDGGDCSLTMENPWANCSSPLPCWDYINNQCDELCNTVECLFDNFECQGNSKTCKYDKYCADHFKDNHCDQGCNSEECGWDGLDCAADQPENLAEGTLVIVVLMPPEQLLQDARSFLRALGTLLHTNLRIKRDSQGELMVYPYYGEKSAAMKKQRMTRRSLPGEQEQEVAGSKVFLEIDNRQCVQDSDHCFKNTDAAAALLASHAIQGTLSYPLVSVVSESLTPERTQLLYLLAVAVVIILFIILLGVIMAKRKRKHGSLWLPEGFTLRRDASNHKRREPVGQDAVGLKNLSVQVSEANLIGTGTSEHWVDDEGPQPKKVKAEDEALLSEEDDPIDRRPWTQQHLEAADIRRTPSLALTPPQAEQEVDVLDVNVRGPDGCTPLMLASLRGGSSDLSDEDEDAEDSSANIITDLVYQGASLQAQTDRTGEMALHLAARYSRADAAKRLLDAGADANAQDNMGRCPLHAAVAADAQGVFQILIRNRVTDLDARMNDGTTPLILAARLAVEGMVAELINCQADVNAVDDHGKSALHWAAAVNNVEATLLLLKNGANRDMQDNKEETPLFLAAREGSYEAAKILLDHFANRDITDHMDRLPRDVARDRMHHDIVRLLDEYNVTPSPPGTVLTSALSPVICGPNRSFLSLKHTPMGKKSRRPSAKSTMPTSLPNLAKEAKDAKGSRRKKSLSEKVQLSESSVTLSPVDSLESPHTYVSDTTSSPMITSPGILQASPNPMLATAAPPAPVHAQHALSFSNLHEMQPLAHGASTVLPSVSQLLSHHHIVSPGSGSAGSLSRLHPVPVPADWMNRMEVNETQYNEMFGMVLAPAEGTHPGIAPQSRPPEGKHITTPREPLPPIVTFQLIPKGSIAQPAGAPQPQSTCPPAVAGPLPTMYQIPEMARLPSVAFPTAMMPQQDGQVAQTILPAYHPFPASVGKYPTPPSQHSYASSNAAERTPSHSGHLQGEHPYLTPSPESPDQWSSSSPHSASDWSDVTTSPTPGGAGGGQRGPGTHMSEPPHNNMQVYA

Compound	composite z-score [1]	composite z-score [2]	composite z-score [3]	composite z-score [4]	composite z-score [5]	composite z-score [6]	composite z-score [7]	z-score [8]	composite z-score [9]	composite z-score [10]
CO[C@H]1COC(=O)[C@H](C)NC(=O)CC=C[C@@H](C)[C@H](OC)COC(=O)CC=C[C@@H]1C	-0.748	2.16	-0.125	-0.0919	-0.362	-0.745	0.0232	-0.628 (inactive)	-0.0994	0.201
CCN1C(=O)[C@H]2[C@H]3[C@H](O)[C@H](O)CC(=NOC[C@@H](O)COCc4ccco4)[C@@H]3CC[C@H]2C1=O	-0.841 and -0.446	2.37 and 0.0438	-0.235 and -0.132	-0.507 and 0.352	-0.413 and -0.498	-0.538 and -0.26	0.837 and 1.12	0.235 (inactive) and 0.417 (inactive)	-0.104 and -0.45	-0.0645 and 0.154
C=CCN(C(=O)C(c1cccs1)N(CCOCCO)C(=O)/C=C\C(=O)O)c1ccc(OC)cc1 (stereo not given)	-0.454 and 0.71	-0.415 and -1.59	-0.103 and -0.186	-0.729 and -1.06	-1.03 and -1.83	-0.933 and -1.12	-0.247 and -0.936	-0.993 (inactive) and -0.205 (inactive)	-0.348 and -0.687	-0.301 and -0.226
CO[C@H]1COC(=O)CC=C[C@@H](C)COC(=O)[C@H](CCSC)NC(=O)CC=C[C@@H]1C	-0.638 and -0.893	2.71 and 2.84	0.561 and -0.386	-0.174 and -0.853	-0.375 and -0.583	-0.591 and -1.25	1.01 and 0.444	-0.172 (inactive) and -0.845 (inactive)	0.536 and 0.0907	0.12 and -0.154
C=C[C@@H](C)[C@@H](O)c1ccc(OCCO)cc1	1.01 and 0.0727	-1.44 and -0.971	-0.232 and -0.273	-1.47 and -1.27	-1.86 and -1.3	-0.408 and -0.496	-0.477 and -0.674	4.33 (inactive) and 1.84 (inactive)	-1.9 and -0.848	-0.242 and -0.644
C=CCN(CCCCC)C(=O)C(c1cccs1)N(C(=O)/C=C\C(=O)O)c1ccc(CCO)cc1 (stereo not given)	0.786 and 0.657	-1.96 and -1.13	-0.182 and -0.201	-0.507 and -1.34	-1.77 and -0.81	0.279 and -0.706	1.53 and 1.51	0.349 (inactive) and 0.348 (inactive)	-0.713 and -0.498	0.106 and -0.274
C=CCN(C(=O)C(c1cccs1)N(CCOCCO)C(=O)/C=C\C(=O)O)C(C)(C)C (stereo not given)	0.982 and 1.01	-0.718 and -0.131	-0.228 and -0.192	-0.708 and -0.376	-1.28 and -1.44	-0.395 and -0.988	0.484 and 0.745	-0.0773 (inactive) and -0.143 (inactive)	-0.78 and -1.06	-0.277 and -0.169
C=CCN(C(=O)C(c1cccs1)N(C(=O)/C=C\C(=O)O)c1ccc(CCO)cc1)c1ccc(OC)cc1 (stereo not given)	0.862 and 1.92	-0.812 and -1.02	-0.236 and -0.312	-1.73 and -1.74	-1.21 and -2.49	0.017 and -1.66	0.877 and -1.46	0.253 (inactive) and 0.243 (inactive)	-0.889 and -1.13	-0.134 and -0.204
